Test results taken from PubChem BioAssay (NCATS).
Values without a mark were called inactive. Inconclusive results are not listed. Entries that show only a call come without a potency. Activity calls are given as the source filed them. The call rests on the fitted dose curve; in most records, active means well fitted curve in the direction sought with a large enough effect; inconclusive means small, poorly fitted or top-dose-only effect, or another doubt; inactive means no such curve, though single readings can be large; an effect the other way counts as inactive or inconclusive. Numbered stars: 1 amine (or outer) side, 2 acyl side, 3 side chain; on linkers, the order of the positions; unused ones are H or OH. Bridge positions count the residues as written; N and C are the ends. Square brackets hold non-standard residues; d marks the D form. Peptide text beside a SMILES is read from it. ξ: configuration not given here. Phe(3R-OH) = O=C([C@@H](N[*:1])[C@H](O[*:3])c1ccccc1)[*:2]; NMeTrp(4-OMe) = CN[C@@H](Cc1c[nH]c2cccc(OC)c12)C(=O)O; ξThr(3R)(O-yl) = C[C@@H](O[*:3])C(N[*:1])C(=O)[*:2]; NMeThr(3ξ) = CN[C@H](C(=O)O)C(C)O; NMeL = CN[C@@H](CC(C)C)C(=O)O; NMeV = CN[C@H](C(=O)O)C(C)C; ξIle = CC[C@H](C)C(N)C(=O)O; ξV = CC(C)C(N)C(=O)O

Assays:
[1] = tested on: Zika virus NS2B-NS3 protease (linked construct); test: Primary screen NINDS Rhodamine qHTS for Zika virus inhibitors (AID 1347160); further: nearly all actives have a fitted effect of over 55% in size; further: potency means the concentration at half of the fitted maximal effect
Procedure, shortened: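 Rhodamine110-peptide cleavage (1.5 µM substrate) by 25 nM linked NS2B-NS3 enzyme at pH 8.0 (Tris, Tween 20), after 15 min RT preincubation with compounds; 15-min fluorescence change normalized to controls and Hill-fitted.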

[2] = OV-KATE Cancer Cell Toxicity qHTS against the NCATS CANVASS Library (AID 1347345)
Procedure, shortened: (§1)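 Following a 4 h pre-incubation of 1000 seeded cells, compounds were pinned in an 11-pnt dilution series and left for 72 h; viability then came from CellTiter-Glo.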

[3] = HPAF-II Cancer Cell Toxicity qHTS against the NCATS CANVASS Library (AID 1347346); further: nearly all actives have a fitted effect of over 55% in size; further: potency means the concentration at half of the fitted maximal effect
Procedure, shortened: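 Cytotoxicity read-out was CellTiter-Glo luminescence after 72 h at 37 degrees C exposure of HPAF-II cells (1000/well) to compounds in an 11-point titration.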

[4] = UWB1.289 Cancer Cell Toxicity qHTS against the NCATS CANVASS Library (AID 1347347); further: nearly all actives have a fitted effect of over 60% in size
Procedure, shortened: as §1

[5] = OV-SAHO Cancer Cell Toxicity qHTS against the NCATS CANVASS Library (AID 1347348); further: series mostly up to about 38 µM; nearly all actives have a fitted effect of over 55% in size
Procedure, shortened: as §1

[6] = U-118MG Cancer Cell Toxicity qHTS against the NCATS CANVASS Library (AID 1347351)
Procedure, shortened: as §1

[7] = COV-362 Cancer Cell Toxicity qHTS against the NCATS CANVASS Library (AID 1347352); further: series mostly up to about 38 µM
Procedure, shortened: (§2)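 Toxicity was measured as CellTiter-Glo luminescence after 72 h exposure to an 11-point compound series. Compound was added to 1000 cells/well 4 h after seeding.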

[8] = A2780 Cisplatin Sensitive Ovarian Cancer Cell Toxicity qHTS against the NCATS CANVASS Library (AID 1347353); further: nearly all actives have a fitted effect of over 60% in size
Procedure, shortened: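 Cisplatin-sensitive A2780 ovarian cells (750/well) received compound in 11 concentrations, and were incubated 72 h at 37 °C. ATP content was measured by ATPLite luminescence; bortezomib served as control.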

[9] = UWB1.289-WTBRCA1 Cancer Cell Toxicity qHTS against the NCATS CANVASS Library (AID 1347354)
Procedure, shortened: as §2

[10] = HPAF-II 24hr Apoptosis Induction qHTS against the NCATS CANVASS Library (AID 1347356)
Procedure, shortened: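 Caspase-Glo 3/7 luminescence, read after 15 min room-temperature development, measures apoptosis in HPAF-II cells treated 24 h at 37 degrees C with an 11-point concentration series; 500 cells/well; doxorubicin control.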

[11] = HEK293 24hr Apoptosis Induction qHTS against the NCATS CANVASS Library (AID 1347359)
Procedure, shortened: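 HEK293 cells (500/well, DMEM + 10% FBS) were exposed to compounds in an 11-point series for 24 hours at 37 degrees C, then caspase-3/7 activity was read by Caspase-Glo DEVD luciferase luminescence after 15 min.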

[12] = HEK293 12hr Apoptosis Induction qHTS against the NCATS CANVASS Library (AID 1347361)
Procedure, shortened: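 Luminescent caspase-3/7 signal, proportional to enzyme activity, was recorded from HEK293 cultures in DMEM + 10% FBS treated for 12 hours with titrated natural products (11 points). Doxorubicin (0.1nM - 4uM) served as control.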

[13] = tested on: NAD(P)H diaphorase (Clostridium kluyveri); test: Diaphorse counterscreen qHTS: Assay Interference Panel against the NCATS CANVASS Library (AID 1347362)
Procedure, shortened: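 Clostridium kluyveri diaphorase in PBS with 0.01% Tween-20 was preincubated 15 min at room temperature in the dark with compounds (11-point series). Resorufin fluorescence (ex 525/20, em 598/25) was read 5 min after adding resazurin/NADH.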

[14] = qHTS for ATAD5 Agonist screened against the NCATS CANVASS Library (AID 1347367);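 further: luciferase reporter driven by ATAD5 which rises upon DNA damage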
Procedure, shortened: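 Genotoxicity was scored as increased ATAD5-luciferase luminescence in HEK293T after 16hr of exposure, with cell viability measured by fluorescence beforehand in the same well.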

[15] = MCF7 Cancer Cell Toxicity qHTS against the NCATS CANVASS Library (AID 1347369)
Procedure, shortened: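 This 72 hr qHTS scored MCF7 viability by CellTiterGlo luminescence, with 500 cells/well; bortezomib titration ran as control.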

[16] = J3T Cancer Cell Toxicity qHTS against the NCATS CANVASS Library (AID 1347371)
Procedure, shortened: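 Cytotoxicity read as CellTiterGlo ATP luminescence after 72 h incubation (37C, 5% CO2) of J3T canine glioma cells (500/well) with an 11-point compound series.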

[17] = qHTS for Hypoxia signaling pathway (HIF-1) agonists against the NCATS CANVASS Library (AID 1347375)
Procedure, shortened: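 Beta-lactamase reporter under HRE control in ME-180 cells; compounds (11-point qHTS series) added after 5 hrs plating, then 17 hrs at 37C. FRET substrate read after 2 hr; same-well CellTiter-Glo luminescence gave viability and normalization.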

[18] = qHTS for Inflammasome Signaling Inhibitors: IL-1-beta AlphaLISA screen against the NCATS CANVASS Library (AID 1347379);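 further: human THP-1 cells primed with LPS then triggered with ATP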
Procedure, shortened: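 Secreted IL-1B from human THP-1 cells quantified by AlphaLISA 16 hr after compound addition (final up to 57.5 uM). A 1 hr compound pretreatment preceded inflammasome activation with 250 ng/mL LPS plus 1.25 mM ATP (final).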

[19] = Vero-766 cells viability qHTS against the NCATS CANVASS Library: Counterscreen for Zika virus inhibition assay (AID 1347394); further: series mostly up to about 46 µM; nearly all actives have a fitted effect of over 60% in size
Procedure, shortened: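 Counterscreen for toxicity: Vero 766 cells exposed 72 h to an 11-point compound series, viability by CellTiter-Glo.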

[20] = qHTS for inhibitors of Wild type Zika virus screened against the NCATS CANVASS Library (AID 1347396);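 further: ATP luminescence of surviving cells so rescue from viral cell killing; series mostly up to about 46 µM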
Procedure, shortened: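 Luminescent CellTiter Glo read-out of virus-induced cytotoxicity, 72 h post-infection, in Vero 766 cells. Compounds were tested at 11 concentrations; uninfected, vehicle-treated wells defined 100% inhibition.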

Row | SMILES | Potency [1] | Potency [2] | Potency [3] | Potency [4] | Potency [5] | Potency [6] | Potency [7] | Potency [8] | Potency [9] | outcome [10] | Potency [11] | Potency [12] | Potency [13] | Potency [14] | Potency [15] | Potency [16] | Potency [17] | Potency [18] | Potency [19] | Potency [20]
1 | CC(O)/C=C/C1(O)C(C)(C)CC(O)CC1(C)O (stereo not given) | inactive | inactive | inactive | inactive | inactive | inactive | inactive | inactive | inactive | inactive | inactive | inactive | inactive | inactive | inactive | inactive | inactive | inactive | inactive | inactive
2 | O=C(O)CC1OCc2c(O)cccc21 (stereo not given) | inactive | inactive | inactive | inactive | inactive | inactive | inactive | inactive | inactive | inactive | inactive | inactive | inactive | inactive | inactive | inactive | inactive | inactive | inactive | inactive
3 | CC1C(=O)C23CCC1C[C@]21O[C@@H]2C(C)(C)C=CC(=O)[C@@]23COC1=O (stereo not given in full) | 31.1 µM (active) | inactive | inactive | inactive | inactive | inactive | inactive | inactive | inactive | inactive | inactive | inactive | inactive | inactive | inactive | inactive | inactive | inactive | inactive | inactive
4 | O=Cc1ccc2n1C[C@@]1(OC2)O[C@H](CO)[C@@H](O)[C@@H]1O | inactive | inactive | inactive | inactive | inactive | inactive | inactive | inactive | inactive | inactive | inactive | inactive | inactive | inactive | inactive | inactive | inactive | inactive | inactive | inactive
5 | C[C@@H]1C(=O)[C@]23CC[C@H]1C[C@]21O[C@H]2C(C)(C)C=CC(=O)[C@@]23COC1=O | 62.1 µM (active) | inactive | inactive | inactive | inactive | inactive | inactive | inactive | inactive | inactive | inactive | inactive | inactive | inactive | inactive | inactive | inactive | inactive | inactive | inactive
6 | C=C1C[C@@]23C=CC(=O)[C@@](C)(CCC(=O)Nc4c(OC5O[C@H](CO)[C@@H](O)[C@H](O)[C@H]5O)ccc(C(=O)O)c4O)C2C[C@@H]1CC3 (stereo not given in full) | 39.2 µM (active) | inactive | inactive | inactive | inactive | inactive | inactive | inactive | inactive | inactive | inactive | inactive | inactive | inactive | inactive | inactive | inactive | inactive | inactive | inactive
7 | C=C1[C@H]2CC[C@@]3(C=CC(=O)[C@@](C)(CCC(=O)Nc4c(O)ccc(C(=O)O)c4O)C3C2)[C@H]1O (stereo not given in full) | 44 µM (active) | inactive | inactive | inactive | inactive | inactive | inactive | inactive | inactive | inactive | inactive | inactive | inactive | inactive | inactive | inactive | inactive | inactive | inactive | inactive
8 | O=C1c2c(O)cc(O)cc2O[C@@H](c2ccc(O)cc2)[C@@H]1c1c(O)cc(O)c2c(=O)cc(-c3ccc(O)c(O)c3)oc12 | 3.92 µM (active) | inactive | inactive | inactive | inactive | inactive | inactive | inactive | inactive | inactive | inactive | inactive | inactive | inactive | inactive | inactive | inactive | inactive | inactive | inactive
9 | CC[C@H](C)C(NC(=O)[C@@H](NC)C(C)C)C(=O)NC1C(=O)N(C)[C@@H](C(C)O)C(=O)N[C@@H](C(C)C)C(=O)N(C)[C@@H](CC(C)C)C(=O)NC(C(C)C)C(=O)N(C)[C@@H](C(C)C)C(=O)N(C)[C@@H](Cc2c[nH]c3cccc(OC)c23)C(=O)N[C@@H](C(C)C)C(=O)N[C@@H]([C@H](O)c2ccccc2)C(=O)N[C@@H](C(C)C)C(=O)O[C@@H]1C (stereo partly drawn) (H-[NMeV][ξIle][ξThr(3R)(O-yl)][NMeThr(3ξ)]V[NMeL][ξV][NMeV][NMeTrp(4-OMe)]V[Phe(3R-OH)]V; ester 3-C) | inactive | inactive | 11.9 µM (active) | inactive | inactive | inactive | inactive | inactive | inactive | inactive | inactive | inactive | inactive | inactive | inactive | inactive | inactive | inactive | inactive | inactive
10 | C/C=C/c1cc(OC)c2c(c1)[C@@H](C)[C@H](c1ccc(O)c(OC)c1)O2 | 55.3 µM (active) | inactive | inactive | inactive | inactive | inactive | inactive | inactive | inactive | inactive | inactive | inactive | inactive | inactive | inactive | inactive | inactive | inactive | inactive | inactive
